For assay [1] the following is noted: Ebola virus entry assay, green fluorescence channel.
For assay [2] the following is noted: Ebola virus entry assay, blue channel fluorescence.
The conditions of assay [3]: Ebola virus entry assay, green fluorescence channel. The source holds these as a separate data set.
For assay [4] the following is noted: Ebola virus entry assay, ratio channel readout.
For assay [5] the following is noted: Ebola virus entry assay, blue channel fluorescence. This is another data set of the same source.
For assay [6] the following is noted: Ebola virus entry assay, ratio channel.
The conditions of assay [7]: Ebola virus entry assay, blue channel fluorescence. This is another data set of the same source.
The conditions of assay [8]: Ebola virus entry assay, reporter ratio channel; AC50: Channel type: primary unless noted; outcome: Channel type: primary unless noted.
The conditions of assay [9]: Ebola virus entry assay, blue channel (ratio component).

Unmarked numbers belong to inactive results. For some assays here: Measured potencies and affinities stand elsewhere. Activity calls are given as the source filed them.
Wherever efficacy is given: 0% is about no effect.

What is called AC50 is the concentration giving half of the maximal activity seen. Turning to `COC(=O)CCc1ccc(OCC(O)CNC(C)C)cc1` (configuration not stated), in assay [1], the efficacy was 35.4%. The result in assay [2], in [3], in assay [4], in [6], in [7] and in assay [9] was inactive. Besides, the AC50 in assay [5] is 22.4 µM (active); in assay [8] it was 31.6 µM (active).

On to `CN(C)CCCN1c2ccccc2CCc2ccc(Cl)cc21`, for which the efficacy in [1] was -191%. In addition, the AC50 in assay [2] was 7.94 µM (active); in assay [4] it was 6.31 µM (active); in assay [5], 3.16 µM (active); in [6], 3.16 µM (active). For the same molecule, the result in assay [3] was inactive. Also, the outcome in [8] was “inactive [Channel type: confirmation]”.

`CC(N)C12CC3CC(CC(C3)C1)C2` (configuration not stated): the efficacy in assay [1] is 56.9%. In addition, the call in assay [2], in assay [3] and in [4] was inactive. In addition, the AC50 in assay [5], in [6] and in assay [8] was 28.2 µM (active) throughout.

For `COc1ccc(C(CN(C)C)C2(O)CCCCC2)cc1` (configuration not stated), the efficacy in assay [1] was 55.6%. Also, the outcome in [2], in assay [3], in [4], in assay [6] and in [7] was inactive. The values for the AC50 in assay [5] and in [8] were 35.5 µM (active) and 39.8 µM (active), respectively.

`NC(=O)C(c1ccccc1)(c1ccccc1)[C@@H]1CCN(CCc2ccc3c(c2)CCO3)C1`: in assay [1], the efficacy was 91.3%. Moreover, the call in [2], in assay [3] and in assay [4] was inactive. The AC50 was 39.8 µM (active) in assay [5], 31.6 µM (active) in assay [6] and 31.6 µM (active) in assay [8].

`CNCC[C@@H](Oc1ccccc1C)c1ccccc1`: the efficacy in [1] was 103%. Besides, the call in assay [2], in assay [3] and in assay [4] was inactive. For the same molecule, the AC50 in assay [5], in [6] and in assay [8] was 10 µM (active) throughout.

As to `CCc1c2c(nc3ccc(OC(=O)N4CCC(N5CCCCC5)CC4)cc13)-c1cc3c(c(=O)n1C2)COC(=O)[C@]3(O)CC`, the efficacy in assay [1] was 45.7%. Also, the result in assay [2], in assay [3], in assay [4] and in [7] was inactive. In addition, the AC50 in [5] is 20 µM (active); in [6], 28.2 µM (active); in assay [8], 28.2 µM (active).

With `CC(C)C[C@H](NC(=O)[C@H](Cc1ccccc1)NC(=O)c1cnccn1)B(O)O`, the efficacy in assay [1] is -28.6%. For the same molecule, the molecule was classed as inactive in assay [2], in assay [3], in assay [4] and in [7]. Further, the AC50 was 0.0794 µM (active) in assay [5], 1.26 µM (active) in assay [6] and 1.26 µM (active) in [8].

For `CCOC(=O)Nc1ccc2c(c1)N(C(=O)CCN1CCOCC1)c1ccccc1S2`, the efficacy in assay [1] is 62.7%. For the same molecule, the molecule was called inactive in assay [2], in [3], in assay [4], in assay [5], in assay [6] and in assay [7]. Further, the outcome in assay [9] was inactive. Besides, the AC50 in assay [8] is 39.8 µM (active).

Turning to `CC(=O)Oc1cc2c(s1)CCN(C(C(=O)C1CC1)c1ccccc1F)C2` (configuration not stated), in assay [1], the efficacy was 43.8%. The molecule was called inactive in assay [2], in assay [3], in assay [4], in assay [5], in assay [6] and in assay [7]. Further, the result in [8] and in assay [9] was inactive.

Turning to `CC[C@@]1(O)C(=O)OCc2c1cc1n(c2=O)Cc2cc3c(CN(C)C)c(O)ccc3nc2-1`, the AC50 is 31.6 µM (active) in assay [1], 7.94 µM (active) in assay [3], 7.94 µM (active) in [6] and 7.94 µM (active) in assay [8]. Besides, the molecule was classed as inactive in [2], in assay [4], in assay [5], in assay [7] and in [9].

As to `Cc1cc2c(s1)Nc1ccccc1N=C2N1CCN(C)CC1`, the efficacy in assay [1] is 36%. Also, the call in [2], in assay [3], in assay [4], in [5], in [6] and in assay [7] was inactive. For the same molecule, the result in assay [9] was inactive. Moreover, the AC50 in assay [8] is 39.8 µM (active).

With `Cc1ccc(-n2[nH]c(C)c(N=Nc3cccc(-c4cccc(C(=O)O)c4)c3O)c2=O)cc1C`, in [1], the efficacy is 128%. For the same molecule, the outcome in assay [2], in [3], in [4], in assay [5], in assay [6] and in [7] was inactive. Moreover, the result in assay [8] and in [9] was inactive.

With `CCc1ccc(CCOc2ccc(CC3SC(=O)NC3=O)cc2)nc1` (configuration not stated), the efficacy in assay [1] was 52.6%. For the same molecule, the result in assay [2], in [3], in assay [4], in assay [5], in [6] and in assay [7] was inactive. In assay [8], the outcome was inactive.

With `NC[C@H](O)c1ccc(O)c(O)c1`, the efficacy in [1] was 112%. The molecule was classed as inactive in assay [2], in assay [3], in assay [4] and in [7]. Moreover, the AC50 in [5] is 12.6 µM (active); in assay [6], 7.94 µM (active); in assay [8], 7.94 µM (active).

Consider `COC(=O)C1=C(C)NC(C)=C(C(=O)OCC(C)C)C1c1ccccc1[N+](=O)[O-]` (configuration not stated), for which the efficacy in [1] was 55.8%. Also, the call in assay [2], in [3] and in [4] was inactive. For the same molecule, the values for the AC50 in [5], in assay [6] and in assay [8] were 28.2 µM (active), 17.8 µM (active) and 17.8 µM (active), respectively.

Take `CN(Cc1cnc2nc(N)nc(N)c2n1)c1ccc(C(=O)N[C@@H](CCC(=O)O)C(=O)O)cc1`: the efficacy in assay [1] is 38.5%. In addition, the call in [2], in assay [3], in [4], in assay [5], in assay [6] and in [7] was inactive. Further, the result in assay [8] was inactive.

These data come from PubChem BioAssay (NCATS).
